Results as given in PubChem BioAssay AID504894 (National Center for Advancing Translational Sciences (NCATS), 2011).
The campaign covered roughly 330,000 compounds. Fewer than 10 were called active. Not all results are given here. A number with no mark means an inactive call. Calls follow the shape of the dose curve; as a rule, active = well fitted activation curve with a large enough effect; inconclusive = small, poorly fitted or top-dose-only effect, or another doubt; inactive = no such curve, though single readings can be large or run the other way.

Experiment: Activators of T cell receptors: qHTS campaign; also: % of control where 0% means no effect
Settings: primary human leukocytes, anti-CD3, IL-2 HTRF, 48 h; series mostly up to 9.22 µM; activation of IL-2 secretion: at the top concentration
From the text: Normally activation of naive T cells requires two signals. 1. A signal through the T cell receptor (TCR) which provides antigen specificity to the response. 2. Signals through co-stimulatory molecules, which are necessary for proliferation, survival and cytokine production. In the absence of co-stimulatory signals T cells are not effectively activated, and may even be rendered anergic or unresponsive to subsequent signaling. This lack of costimulation has been shown in multiple model systems to be a major factor in the limited strength and effectiveness of anti-tumor T cell responses. The goal of this project is to identify small molecule compounds that will stimulate T cell activation in the presence of TCR signaling but in the absence of co-stimulatory signals, thereby allowing activation of naive T cells in the absence of co-stimulation. Identification of such compounds would have clear experimental and clinical applications in instances where desirable antigen-specific immune responses are not generated due to a lack of co-stimulation, for example in the generation of anti-tumor responses. In collaboration between the National Cancer Institute and NIH Chemical Genomics Center, a high-throughput amenable screen was developed to discover small molecules that co-stimulate and activate human T cell receptors. The screen will be carried out using a novel homogeneous time resolved fluorescence energy transfer (HTRF) assay to measure production of the cytokine IL-2 by activated T cells and will be tested against the NIH Molecular Libraries Small Molecule Repository (MLSMR). NIH Chemical Genomics Center [NCGC] NIH Molecular Libraries Probe Centers Network [MLPCN] MLPCN Grant: MH090820-01 Assay Submitter (PI): Richard Hodes, National Cancer Institute, NIH
Primary human leukocytes are incubated with a-CD3 beads and compounds for 48 hr. The amount of secreted IL-2 is then assayed with a HTRF IL-2 kit. The presence of IL-2 cytokine captures the detection reagents and brings the a-IL-2-K and a-IL-2-d2 into close proximity. Upon excitation with 320nm light, the europium cryptate is capable of transferring energy to acceptor molecules within close proximity, resulting in acceptor molecule emission at 665nm.
In the case of `COc1cccc(CC(=NO)c2cccc(OC)c2)c1`, the “activation of IL-2 secretion” value was -1.64%.
In the case of `CC(NC(=O)c1ccccc1)C(=O)Nc1ccccc1` (stereo unspecified), the “activation of IL-2 secretion” value was -0.854%.
In the case of `COc1cc(/C=C/CNC[C@H]2O[C@@H](n3cnc(C(N)=O)n3)[C@H](O)[C@@H]2O)ccc1O`, the “activation of IL-2 secretion” value was 1.99%.
In the case of `COc1cc2c(cc1OC)C(Cc1cc(OC)c(OC)cc1[N+](=O)[O-])=NCC2`, the “activation of IL-2 secretion” value was 5.72%.
For `Cc1ccc(-c2csc(C(C#N)=C(O)CN3CCN(C(=O)c4ccco4)CC3)n2)cc1`, the “activation of IL-2 secretion” value was 6.47%.
For `CN(C)c1ccc(CSc2ccccc2)cc1`, the “activation of IL-2 secretion” value was -1.78%.
In the case of `COc1cc(C(=O)CCc2ccc3c(c2)OCO3)cc(OC)c1OC`, the “activation of IL-2 secretion” value was 8.7%.
For `O=c1[nH]c2c(c(=O)n1-c1ccccc1)CCO2`, the “activation of IL-2 secretion” value was -1.41%.
For `CN(C(=O)c1cccc(NC(=O)Cc2ccc(NC(=O)C3CCCN(C(=O)C4CCCC4)C3)cc2)c1)C1CCC1` (stereo unspecified), the “activation of IL-2 secretion” value was -4.37%.
For `CC(=O)c1cccc(-c2ccc(CN3C(CC(C)C)C(=O)N(Cc4cn(CC5CCCCC5)nn4)CCS3(=O)=O)cc2)c1` (stereo unspecified), the “activation of IL-2 secretion” value was 7.42%.
In the case of `N#CCc1c[nH]c2ccc([N+](=O)[O-])cc12`, the “activation of IL-2 secretion” value was 10.7%.
In the case of `O=c1c2ccccc2ncn1CCc1ccncc1`, the “activation of IL-2 secretion” value was -2.16%.
In the case of `COc1cccc2c1C(=O)c1c(O)c3c(c(O)c1C2=O)CC(O)(C(C)=NNC(=O)c1ccc(Cl)c(Cl)c1)CC3OC1CC(N)C(O)C(C)O1` (stereo unspecified), the “activation of IL-2 secretion” value was 1.92%.
In the case of `O=c1ccn([C@@H]2O[C@H](CNS(=O)(=O)c3cc4ccccc4s3)[C@@H](O)[C@H]2O)c(=O)[nH]1`, the “activation of IL-2 secretion” value was -47.4%.
For `CCCCN1CC(COCc2ccccc2)OCCS1(=O)=O` (stereo unspecified), the “activation of IL-2 secretion” value was -2.23%.
For `COc1ccc(OC)c(Cc2cnc3nc(N)nc(N)c3c2C)c1`, the “activation of IL-2 secretion” value was -1.86%.
In the case of `CCC1([N+](=O)[O-])COC(c2ccc(C(C)C)cc2)OC1` (stereo unspecified), the “activation of IL-2 secretion” value was -4.78%.
With `CC1C(C)N(C(=O)CCl)c2ccccc2N1C(=O)CCl` (stereo unspecified) the “activation of IL-2 secretion” value was -0.0701%.
For `OCC(O)C1OCOC(C(O)CO)C1O` (stereo unspecified), the “activation of IL-2 secretion” value was 4.15%.
In the case of `CC1=CC(=NNS(=O)(=O)c2ccc([N+](=O)[O-])cc2)CC(C)(C)C1`, the “activation of IL-2 secretion” value was 7.06%.
In the case of `C#CCOCCOCCOCCNc1nc(N2CCOCC2)nc(N2CCN(C(=O)[C@H](Cc3ccc(O)cc3)n3cc(CCO)nn3)CC2)n1`, the “activation of IL-2 secretion” value was -9.96%.
In the case of `COc1ccc(Cl)cc1C=CC=Nc1ccc(S(N)(=O)=O)cc1`, the “activation of IL-2 secretion” value was 6.08%.
With `O=C(O)C(CCc1ccccn1)c1ccccc1` (stereo unspecified) the “activation of IL-2 secretion” value was 0.56%.
With `COc1ccc(C(=O)Nc2cccc(/C=C(/CCC(=O)O)c3nc4ccccc4s3)c2)cc1` the “activation of IL-2 secretion” value was 5.18%.
With `O=[N+]([O-])c1ccc(NS(=O)(=O)c2ccccc2)c(Cl)c1` the “activation of IL-2 secretion” value was 0.637%.
In the case of `OC(COc1ccccc1)CN1CCN(c2cccc(Cl)c2)CC1` (stereo unspecified), the “activation of IL-2 secretion” value was 5.71%.
With `COc1cc2c(cc1CNC[C@H]1O[C@@H](n3cnc(C(N)=O)n3)[C@H](O)[C@@H]1O)OCO2` the “activation of IL-2 secretion” value was 15%.
For `CCc1nnc(NC(=O)c2cc(S(=O)(=O)N3CCN(CC)CC3)ccc2Cl)s1`, the “activation of IL-2 secretion” value was 2.5%.
With `O=C(NNc1nc(N2CCCC2)nc(N2CCCC2)n1)c1ccccc1` the “activation of IL-2 secretion” value was -3.33%.
For `Nc1ccc2[nH]c(=S)sc2c1`, the “activation of IL-2 secretion” value was 6.49%.
In the case of `CCCC(O)(c1ccccc1)C(c1ccccc1)c1ccccn1` (stereo unspecified), the “activation of IL-2 secretion” value was -4.1%.
In the case of `COc1ccc(Cl)cc1C=CC=NNC(=O)c1ccncc1`, the “activation of IL-2 secretion” value was -0.951%.
For `COc1cccc2oc(CCc3ccccc3)cc(=O)c12`, the “activation of IL-2 secretion” value was -2.9%.
In the case of `Nc1ccc2c(c1)C(O)c1ccc(Cl)cc1-2` (stereo unspecified), the “activation of IL-2 secretion” value was 0.187%.
For `COc1ccc(CNCCCNCc2ccc(OC)c(OC)c2)cc1OC`, the “activation of IL-2 secretion” value was -0.561%.
With `O=S(=O)(Nc1ccc2ccccc2c1)N1CCCCC1` the “activation of IL-2 secretion” value was 1.29%.
In the case of `C[C@@H]1NS(=O)(=O)c2cc(Cl)ccc2O[C@@H]1c1ccccc1`, the “activation of IL-2 secretion” value was 0.528%.
With `O=[N+]([O-])c1ccc(COc2ccccc2CN2CCOCC2)cc1` the “activation of IL-2 secretion” value was -5.64%.
With `Cc1nc2ccccc2c(C(=O)O)c1-c1ccccn1` the “activation of IL-2 secretion” value was -0.737%.
With `O=C1NC(=O)C(CCc2ccccc2)(c2ccccc2)N1` (stereo unspecified) the “activation of IL-2 secretion” value was -11.2%.
In the case of `O=c1oc2ccccc2c(=O)c2ccccc12`, the “activation of IL-2 secretion” value was -4.64%.
In the case of `c1ccc(C(=NNc2nc3ccccc3s2)c2ccccn2)cc1`, the “activation of IL-2 secretion” value was -17.9%.
In the case of `Cc1ccc(OCCNC(=O)c2cccc(S(=O)(=O)N3CCN(Cc4ccccc4)CC3)c2)cc1`, the “activation of IL-2 secretion” value was -0.64%.
In the case of `O=C(NCCc1ccccc1)c1c[nH]c2ccc(F)cc2c1=O`, the “activation of IL-2 secretion” value was 3.03%.
In the case of `CNN/C(N=Cc1ccc([N+](=O)[O-])s1)=N\S(=O)(=O)c1cc(C)c(Cl)cc1SCc1ccccc1`, the “activation of IL-2 secretion” value was 0.19%.
In the case of `O=C1OC(Cc2ccccc2)C(c2ccccc2)C1=O` (stereo unspecified), the “activation of IL-2 secretion” value was 0.207%.
With `COc1ccc(S(=O)(=O)N2CCc3ccccc32)cc1C(=O)Nc1cc(S(C)(=O)=O)ccc1Cl` the “activation of IL-2 secretion” value was 4.1%.
With `CN(O)C(=S)c1ccccc1` the “activation of IL-2 secretion” value was 3.76%.
In the case of `CC(C)C[C@H]1CN([C@@H](CC(C)C)CN2CCC[C@@H]2CN2C(=O)C(=O)NC[C@@H]2Cc2ccccc2)C(=O)C(=O)N1CCc1ccccc1`, the “activation of IL-2 secretion” value was 3.01%.
For `COc1cc(C2c3cc4c(cc3C(O)C3COC(=O)C23)OCO4)cc(OC)c1OC` (stereo unspecified), the “activation of IL-2 secretion” value was -6.83%.
In the case of `Cc1cc(C)c(C=NNc2nc3c([nH]2)c(=O)n(C)c(=O)n3C)c(C)c1`, the “activation of IL-2 secretion” value was -2.46%.
